Compounds with a hit are over-represented: about 8.1% of the library has one in this group of screens.
Gal4-VP16 FLuc: VP16 counterscreen qHTS for inhibitors of ROR gamma transcriptional activity; Drosophila S2 Gal4-VP16 UAS-luciferase, luminescence, 20 h; Potency, µM (top dose mostly 53.6 µM), most hits filed as inhibitors; actives 3.5% (n = 310,000); AID 2546, 2010;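 note: Gal4-VP16 expression switched on by copper sulfate through the metallothionein promoter; nearly all actives have a fitted effect of over 50% in size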
ClpP mod: qHTS Assay for Activators of ClpP | ATP-dependent Clp protease proteolytic subunit (Bacillus subtilis (strain 168)), P80244 | purified B. subtilis ClpP, FRET peptide cleavage, 20 min | Potency, µM (top dose mostly 57.5 µM) | actives 1.9% (n = 340,000) | AID 651965, 2013; active = well fitted falling curve with a large enough effect; inconclusive = small, poorly fitted or top-dose-only effect; inactive = no such curve, though single readings can be large or run the other way; note: the source files actives as falling curves though it sought activators and does not explain the sign; nearly all actives have a fitted effect of over 65% in size
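Buffer: 100 mM Tris/HCl pH8, 100 mM KCl, 0.05% low protease BSA, 2.5% glycerol, 0.01% Tween-20. ClpP 10 microg/mL final; 20 min RT; delta FRET normalized to ADEP and DMSO controls.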
PINK1 modulator: A Quantitative High throughput Screen to Identify Chemical Modulators of PINK1 Expression | Potency, µM (top dose mostly 76.6 µM), actives largely listed as activators | PINK1 immunofluorescence, high-content cytometry, 24 h | actives 0.2% (n = 410,000) | AID 624263, 2012; active = well fitted activation curve with a large enough effect; inconclusive = small, poorly fitted or top-dose-only effect; cell line not stated here; note: nearly all actives have a fitted effect of over 65% in size
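Cells are seeded, rested 12 hours, then given compound at five concentrations or DMSO for 24 hours. After fixation, blocking and antibody staining, PINK1 amount and mitochondrial localization are scored; CCCP serves as control.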
RORg inh: qHTS for inhibitors of ROR gamma transcriptional activity | AID 2551, 2010 | Drosophila S2 Gal4-RORgamma UAS-luciferase reporter, 20 h | actives 5.4% (n = 310,000) | Nuclear receptor ROR-gamma (Mus musculus), P51450 | Potency, µM (top dose mostly 53.6 µM), most hits filed as inhibitors; note: nearly all actives have a fitted effect of over 60% in size
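Drosophila S2 cells stably expressing Gal4-DBD/mouse RORγ fusion under metallothionein promoter plus UAS-luciferase; compound 1 h, then 700 uM CuSO4 induction for 20 h at ambient temperature; inhibition read as reduced luminescence.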
Epigenetic derep: Quantitative High-Throughput Screen for Regulators of Epigenetic Control | Potency, µM (doses to about 53.9 µM), most hits filed as activators | murine LDR cells, GFP reporter derepression, 30 h | actives 0.2% (n = 280,000); note: nearly all actives have a fitted effect of over 60% in size
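GFP-positive cell count by laser-scanning cytometry (objects 20–120 um) after 30 h, 37 C compound exposure of murine LDR cells; reporter is CMV-GFP integrated at a silenced locus, inducible by HDAC or DNMT inhibitors.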
Sfp PPTase inh: qHTS Assay for Inhibitors of Bacillus subtilis Sfp phosphopantetheinyl transferase (PPTase); 4'-phosphopantetheinyl transferase ffp (Bacillus subtilis), Q9F4F7; Biochemical Sfp PPTase activity, qHTS; Potency, µM, hits mostly inhibitors; actives 3.5% (n = 310,000); AID 1490, 2009;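 note: the enzyme is Sfp with the accession as filed and its product quenches rhodamine fluorescence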
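Sfp 15 nM + cpd, 15 min RT; start w/ rhodamine-CoA 5 uM, BHQ-2-YbbR 12.5 uM (final); 50 mM Hepes pH 7.6, 10 mM MgCl2, 0.01% NP-40, 0.01% BSA; read 525/598 nm at 0 and 30 min.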
A number is an active result; i = inactive; ? = inconclusive; nt = no result given; [ ] = another dose, or the depositor's remark. Unless noted, calls come from the whole dose curve; as a rule, active = well fitted curve in the direction sought with a large enough effect; inconclusive = small, poorly fitted or top-dose-only effect, or another doubt; inactive = no such curve, though single readings can be large; an effect the other way counts as inactive or inconclusive.

SMILES	Gal4-VP16 FLuc	ClpP mod	PINK1 modulator	RORg inh	Epigenetic derep	Sfp PPTase inh
Cc1ccc(COc2ccc(/C=N/O)cc2)cc1	?	i	i	8.9µM	i	i
CCNC(=S)N(Cc1cc2cc(C)c(C)cc2[nH]c1=O)C1CCCC1	i	nt	i	i	i	i
O=S(=O)(Nc1cccc2cccnc12)c1cccs1	nt	nt	i	nt	nt	nt
COc1ccc(-c2cnc(C)o2)cc1S(=O)(=O)Nc1c(C)cc(C)cc1C	nt	i	i	nt	i	nt
COC(=O)c1cc(NC(=O)c2cccc(Cl)c2)c(=O)oc1/C=C/Nc1cc(C)cc(C)c1	i	nt	nt	i	3.5µM	i
COc1cccc(CSc2nc3n(n2)C(c2cccc(F)c2)C(C(=O)Nc2ccccc2C)=C(C)N3)c1 (stereo not drawn)	nt	i	i	nt	i	nt
Cc1ccc(NC(=O)COc2ccccc2[N+](=O)[O-])nc1	?	nt	i	6.3µM	i	i
CN(Cc1cc([N+](=O)[O-])c2cccnc2c1O)C1CCCCC1	?	nt	nt	4µM	i	i
CCc1cccc(NC(=O)CCc2c(C)nc3c(-c4ccccc4)c(C)nn3c2C)c1	nt	i	i	nt	i	nt
Cc1ccccc1CNC(=O)c1sc2ncnc(N(C)C3CCCCC3)c2c1C	nt	?	i	nt	i	nt
CCOc1ccc2[nH]c(=O)c(CN(CCc3ccccc3)C(=O)N3CCOCC3)cc2c1	i	i	i	i	i	i
CCOc1ccccc1C(=O)Nc1cc(-c2nc3cccnc3s2)ccc1C	nt	i	i	nt	i	nt
CCO/C=N/c1c(C#N)c2c(c(=S)n1C)COC(C)(C)C2	i	3.5µM	i	i	i	i
Oc1cc(NCc2cccnc2)ccc1-c1nc2ccccc2o1	?	35µM	i	?	i	i
C(=C\c1nccc2c1[nH]c1ccccc12)/c1ccccc1	4µM	i	i	1.6µM	i	?
COc1ccc(-c2coc3c(CN4CCOCC4)c(O)ccc3c2=O)cc1	i	i	i	i	i	i
Cc1ccc(Nc2cc(C)nn2-c2nc(C)cc(C)n2)cc1	3.16µM	i	i	?	i	i
O=[N+]([O-])/C=C/c1cc2ccccc2[nH]1	?	i	i	10µM	?	i
Cc1ccc(OCc2ccc(C(=O)N3CCOCC3)cc2)cc1C	i	i	i	i	i	35.5µM
Cc1ccccc1OCC(=O)Nc1ccc2c(c1)OCCO2	i	i	i	i	i	i
Cc1ccc([N+](=O)[O-])cc1NC(=O)c1ccc(CSc2ccccc2)cc1	i	i	?	i	i	32µM
CCCCNc1nc(C)nc2c1nc(-c1ccccc1)n2C1CCN(Cc2ccccc2)C1 (stereo not drawn)	i	nt	nt	11µM	i	i
CCCCNC(=S)Nc1cc(S(=O)(=O)N2CCCCC2)ccc1C	10µM	nt	i	5.62µM	i	i
CCOC(=O)c1sc(=S)n(C)c1NC(=O)c1ccc(C(C)(C)C)cc1	i	i	?	?	i	?
O=C(O)c1ccc(Cl)cc1Cl	i	nt	nt	i	nt	nt
SMILES	Gal4-VP16 FLuc	ClpP mod	PINK1 modulator	RORg inh	Epigenetic derep	Sfp PPTase inh
CCC1CC(/C(C)=N/NC(N)=O)OC1=O (stereo not drawn)	i	nt	i	i	i	i
COC(=O)c1ccc2c(=O)[nH]c(COC(=O)c3cccc(S(=O)(=O)N4CCOCC4)c3)nc2c1	nt	nt	i	nt	nt	nt
CC(=O)N1CCN(c2ncnc3sc(-c4ccccc4)cc23)CC1	i[10 µM]	i	i	i	i	i
COc1ccc(/C=C/C(=O)NC(C)CCc2ccccc2)cc1OC (stereo not drawn)	i	i	i	i	i	i
CCc1ccc2oc(C(=O)Nc3cccc(C(F)(F)F)c3)cc(=O)c2c1	nt	i	i	nt	i	nt
CCCCOc1ccc(C(=O)NCC(=O)NCc2ccncc2)cc1	nt	31.6µM	i	nt	nt	nt
Nc1nnc(SCC(=O)NCCOc2ccccc2)s1	i	25.1µM	i	i	i	i
Cn1nc(-c2ccc(Cl)cc2)c2cc(C(=O)NC3CC3)sc21	12.6µM	?	i	?	i	i
CCc1ccc2c(c1)NC(=O)C2(C)Cc1ccc(F)cc1 (stereo not drawn)	nt	i	i	nt	nt	nt
Brc1cccc(-c2nnco2)c1	?	i	i	20µM	i	i
Nc1nc(-c2cccc(NS(=O)(=O)c3ccccc3)c2)cs1	18µM	i	i	?	i	i
COc1ccc(OC)c(/C=C/c2cc3ccccc3c[n+]2C)c1	nt	i	i	nt	nt	nt
COc1ccc(OC)c(NC(=O)c2cc3ccccc3o2)c1	i	i	i	i	i	i
CC1CCN(c2oc(-c3ccc(OCc4ccccc4Cl)cc3)nc2C#N)CC1	nt	i	i	nt	nt	nt
c1ccc(CC2CCN(c3ncnc4sccc34)CC2)cc1	4µM	i	i	10µM	i	?
Cc1ccccc1-c1nccc(NCc2cccs2)n1	i	nt	i	?	nt	89.1µM
Cc1cc(C(=O)Nc2ccccc2-c2nc(CNC(=O)c3ccccc3Cl)c(C)o2)c(C)o1	nt	nt	i	nt	nt	nt
CCOC(=O)c1c(NC(=O)c2c(-c3ccccc3)noc2C)sc(C)c1-c1ccccc1	i	14µM	i	i	i	i
CC(=O)Nc1cc(O)c2nonc2c1O	nt	i	i	nt	nt	nt
CC1(CCl)N([O-])C2=C(CCCC2)[N+]1=O (stereo not drawn)	i	nt	i	i	i	35µM
Cc1ccc(OCc2nc(-c3ccc(C(=O)NCCc4ccc(Cl)cc4)cc3)oc2C)cc1	nt	i	i	nt	i	nt
CCNC(=S)NCc1ccc(Cl)cc1	nt	i	i	nt	nt	nt
CN(C)c1ccc(/C=C/c2ccnc3ccccc23)cc1Cl	nt	i	nt	nt	nt	nt
CCN1CCOC(=O)C1CC(=O)Nc1ccc(Br)cc1 (stereo not drawn)	nt	i	i	nt	i	nt
CC(C)(C)OC(=O)NCCC(=O)N/N=C/c1cccc2cccnc12	i	nt	i	?	i	i
CCc1ccc2[nH]c(=O)c(CN(CCN(C)C)C(=O)Nc3ccccc3OC)cc2c1	i	28µM	i	i	i	i
C/C(CC(=O)Nc1ccccn1)=N\NC(=O)c1cnccn1	i	i	i	i	i	45µM
COC(=O)c1c(NC(=O)CC2Nc3cc(C)c(C)cc3NC2=O)sc(C)c1C (stereo not drawn)	i	i	?	i	i	56.2µM
